PubChem BioAssay (NCATS)
Several values for one entry are separate records, joined by “and”; a condition that tells them apart may be missing. Equal values may be shown once. Inconclusive results are not listed. Activity calls are given as the source filed them. Unless noted, calls come from the whole dose curve; as a rule, active = well fitted curve in either direction with a large enough effect (not every such curve was filed as active); inconclusive = small, poorly fitted or top-dose-only effect, or another doubt; inactive = flat fitted curve, though single readings scatter.

Columns and labels:
[1] = AP1 Signaling Pathway (AID 357);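 note: ME-180 reporter cells stimulated with EGF at its EC50 level; % is set by controls: 0 for no effect and ±100 for the full control effect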
Method in brief: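 Read-out was the 460nm/530nm emission ratio (excitation 405nm) after CCF4 loading for 2.5 hours at room temperature. Cells carried an AP-1-driven beta-lactamase reporter, were stimulated with EC50 EGF plus compound for 5 hours, and AC50 values came from titrations.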

[2] = NFAT Signaling Pathway (AID 444); conditions: Jurkat NFAT-bla M1, carbachol, beta-lactamase ratio, 5 h;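 note: carbachol stimulus at about its EC50 of 1 µM final; % is set by controls: 0 for no effect and ±100 for the full control effect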
Method in brief: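 Jurkat cells with NFAT-driven β-lactamase reporter and co-expressed M1 receptor, stimulated with carbachol (final 1 uM, ~EC50), compound titration, 5 h at 37 °C. CCF4 loaded 1 h at RT; 460/530 nm ratio gave %activity and AC50.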

[3] = Stat Signaling Pathway (AID 446);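 note: ME-180 cervical cancer cells given 40 pM IL-6 alongside compound; SIE-controlled beta-lactamase reporter measured as 460/530 nm FRET emission ratio; % is set by controls: 0 for no effect and ±100 for the full control effect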
Method in brief: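 Reporter line: ME-180 cervical carcinoma, SIE-beta-lactamase. Treatment: compound with 40 pM IL-6, 5 hrs, 37 C, in low-serum OPTI-MEM with 10 mM HEPES pH 7.3. Detection: 460/530 nm fluorescence.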

[4] = target: Glucocorticoid receptor (Homo sapiens) (UniProt P04150); test: GR-GFP Redistribution (AID 450;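 active = compounds whose dose series gives a full or clear partial fitted curve of increased nuclear translocation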; note: potency is the fitted concentration of half-maximal effect); conditions: U2OS GR-GFP nuclear translocation, laser cytometry, 2 h
[5] = target: Glucocorticoid receptor (Homo sapiens) (UniProt P04150); test: GR-EFC Redistribution (AID 451; calls by dose curve; note: potency is the fitted concentration of half-maximal effect); conditions: CHO-K1 GR-EFC translocation, beta-gal luminescence, 2 h
Method in brief: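 CHO-K1 cells expressing nuclear EA and GR-ED fragments of b-gal; compounds titrated up to 46 uM final, 2 h at 37 C. GR nuclear translocation read as complemented b-gal luminescence after 1 h RT detection.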

[6] = target: Mitogen-activated protein kinase 10 (Mus musculus) (UniProt Q61831); test: JNK3 AlphaScreen Assay (AID 530);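 note: kinase came from lysate of stimulated human HepG2 cells; signal reports phosphorylation of biotinylated GST-cJun 1-79 at Ser73 with 10 µM ATP; % is set by controls: 0 for no effect and ±100 for the full control effect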
Method in brief: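 Pre-activated (IL-1β/TNFα) JNK3 in HepG2 lysates phosphorylates biotin-GST-cJun(1-79), 10 uM ATP; anti-phospho-cJun(Ser73) AlphaScreen read at room temperature, pH 7.6 Tris buffer. Compounds pre-incubated 15 min as titrations.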

[7] = target: 3',5'-cyclic-AMP phosphodiesterase 4B (Homo sapiens) (UniProt Q07343); test: qHTS Assay for Inhibitors of PDE-IV (AID 607; active = well fitted activation curve with a large enough effect in the main read-out, with a control signal flat, not every such curve was filed as active; note: % of control where 0% means no effect)
Method in brief: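 Cell-based read-out of cAMP via a modified cyclic nucleotide-gated channel and membrane potential dye (535/590 nm) in HEK293 cells expressing PDE4 endogenously. Compounds tested up to 22.9 uM final; 100 uM RO 20-1724 reference.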

[8] = qHTS Assay for Lipid Storage Modulators (AID 1519; calls by dose curve); conditions: Drosophila S3 cells, BODIPY lipid droplet/cell ratio, laser cytometry, cells loaded with oleic acid; for activity change, negative = inhibition: at 25.7 µM (top of the series)
Method in brief: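 Cells seeded at 5,000 per well were treated with compounds over a concentration series and loaded with oleic acid (400 uM, as added). Lipid droplet fluorescence (488 nm excitation, 500-530 nm channel) was read by laser-scanning cytometry and normalized to 20 uM Triacsin C.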

[9] = target: ATP-dependent 6-phosphofructokinase (Trypanosoma brucei brucei) (UniProt O15648); test: qHTS Assay to Find Inhibitors of T. brucei phosphofructokinase: hit validation (AID 492961; active = well fitted curve in the direction sought with a large enough effect; an effect the other way counts as inactive or inconclusive)
Method in brief: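 Compounds titrated; %activity normalized to 0x and 1x enzyme controls, curve-fitted. Readout: ADP-Glo luminescence after 45 min room-temperature reaction of 1.25 nM PFK, 0.1 mM ATP, 0.5 mM F6P, pH 8.0.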

[10] = target: Ubiquitin carboxyl-terminal hydrolase 1 (Homo sapiens) (UniProt O94782); test: Inhibitors of USP1/UAF1: Pilot qHTS (AID 504865; active = well fitted curve in the direction sought with a large enough effect; an effect the other way counts as inactive or inconclusive;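 note: rhodamine fluorescence freed from ubiquitin-rhodamine substrate followed over time; top concentration of the series differs between compounds; % is set by controls: 0 for no effect and ±100 for the full control effect; nearly all actives have a fitted effect of over 35% in size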)
Method in brief: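 Deubiquitinase activity followed as kinetic rhodamine fluorescence release from 150 nM Ub-Rho. 1 nM USP1/UAF1 with compound, after 15 min room-temperature preincubation, in HEPES pH 7.8 buffer containing TCEP, EDTA, BSA and Tween-20.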

[11] = target: Luciferin 4-monooxygenase (Photinus pyralis) (UniProt P08659); test: Biochemical firefly luciferase enzyme assay for NPC (AID 624030; active = well fitted curve in the direction sought with a large enough effect; an effect the other way counts as inactive or inconclusive;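 note: purified P. pyralis luciferase at 10 nM with luciferin and ATP substrate; 0% = DMSO and -100% = full luciferase inhibition by PTC124 control; nearly all actives have a fitted effect of over 70% in size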)
Method in brief: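 Purified P. pyralis luciferase at 10 nM in 50 mM Tris Acetate (final), luminescence read within 5 minutes of enzyme addition to compounds. Activity normalised to PTC124 versus DMSO; concentration-response curves classed by r2, magnitude and activity.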

[12] = qHTS profiling for inhibitors of Plasmodium falciparum proliferation (AID 504749; active = well fitted curve in the direction sought with a large enough effect; an effect the other way counts as inactive or inconclusive;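 note: 0% = DMSO vehicle and full inhibition = artemisinin control; nearly all actives have a fitted effect of over 60% in size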); conditions: P. falciparum in erythrocytes, SYBR Green DNA, 72 h, at 28.7 µM (top of the series)
Method in brief: (§1)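 P. falciparum-infected erythrocytes (0.3% parasitemia, 2.5% hematocrit) incubated with compound 72 h at 37 C, 5% CO2. Parasite DNA detected by SYBR Green after lysis, overnight at room temperature; normalised to 0.29 uM artemisinin and DMSO.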

CP192 = test: as above; conditions: P. falciparum in erythrocytes, SYBR Green DNA, 72 h; series mostly up to 28.7 µM
Method in brief: as §1

CP211 = test: as above; conditions: P. falciparum in erythrocytes, SYBR Green DNA, 72 h; series mostly up to 28.7 µM
Method in brief: as §1

CP286 = test: as above; conditions: P. falciparum in erythrocytes, SYBR Green DNA, 72 h; series mostly up to 28.7 µM
Method in brief: as §1

P94_40 = test: as above; conditions: P. falciparum in erythrocytes, SYBR Green DNA, 72 h; series mostly up to 28.7 µM
Method in brief: as §1

[13] = target: Cytochrome P450 3A4 (Homo sapiens) (UniProt P08684); test: qHTS Assay for Activators of Cytochrome P450 3A4 (AID 885; active = well fitted curve in the direction sought with a large enough effect; an effect the other way counts as inactive or inconclusive; note: nearly all actives have a fitted effect of over 65% in size)
Method in brief: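 Signal was normalized against complete inhibition by 57 uM ketoconazole. The reaction used 20nM CYP3A4 with 25uM Luciferin-PPXE, 10-min compound preincubation and a 60-min NADPH-supported step at RT.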

[14] = target: Cytochrome P450 3A4 (Homo sapiens) (UniProt P08684); test: qHTS Assay for Inhibitors and Substrates of Cytochrome P450 3A4 (AID 884; active = well fitted curve in the direction sought with a large enough effect; an effect the other way counts as inactive or inconclusive; note: potency is the fitted concentration of half-maximal effect; nearly all actives have a fitted effect of over 50% in size)
Method in brief: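 20 nM human CYP3A4 with 25 uM Luciferin-PPXE (at KM) in 200 mM KPO4, preincubated 10 min with compound; NADPH regeneration started a 60 min RT reaction. Luciferin detected by luminescence, normalized to 57 uM ketoconazole as full inhibition.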

[15] = measured here: cell count channel max response
[16] = measured here: lipid channel max response

Sequence of Cytochrome P450 3A4 (Homo sapiens) (P08684 whole entry, looked up): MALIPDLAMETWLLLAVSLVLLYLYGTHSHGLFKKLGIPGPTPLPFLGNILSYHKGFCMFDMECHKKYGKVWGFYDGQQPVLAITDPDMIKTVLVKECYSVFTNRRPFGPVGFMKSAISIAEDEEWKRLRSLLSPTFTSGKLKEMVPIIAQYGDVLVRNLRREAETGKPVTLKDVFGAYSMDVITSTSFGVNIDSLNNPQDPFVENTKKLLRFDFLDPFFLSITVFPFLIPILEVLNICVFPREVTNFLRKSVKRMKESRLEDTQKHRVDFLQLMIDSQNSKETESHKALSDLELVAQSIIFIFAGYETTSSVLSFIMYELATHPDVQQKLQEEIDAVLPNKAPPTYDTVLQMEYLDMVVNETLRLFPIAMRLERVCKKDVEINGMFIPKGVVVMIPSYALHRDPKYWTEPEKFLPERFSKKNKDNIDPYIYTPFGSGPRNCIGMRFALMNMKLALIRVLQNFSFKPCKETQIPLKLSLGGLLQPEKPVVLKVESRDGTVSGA
Sequence of Ubiquitin carboxyl-terminal hydrolase 1 (Homo sapiens) (O94782 whole entry, looked up): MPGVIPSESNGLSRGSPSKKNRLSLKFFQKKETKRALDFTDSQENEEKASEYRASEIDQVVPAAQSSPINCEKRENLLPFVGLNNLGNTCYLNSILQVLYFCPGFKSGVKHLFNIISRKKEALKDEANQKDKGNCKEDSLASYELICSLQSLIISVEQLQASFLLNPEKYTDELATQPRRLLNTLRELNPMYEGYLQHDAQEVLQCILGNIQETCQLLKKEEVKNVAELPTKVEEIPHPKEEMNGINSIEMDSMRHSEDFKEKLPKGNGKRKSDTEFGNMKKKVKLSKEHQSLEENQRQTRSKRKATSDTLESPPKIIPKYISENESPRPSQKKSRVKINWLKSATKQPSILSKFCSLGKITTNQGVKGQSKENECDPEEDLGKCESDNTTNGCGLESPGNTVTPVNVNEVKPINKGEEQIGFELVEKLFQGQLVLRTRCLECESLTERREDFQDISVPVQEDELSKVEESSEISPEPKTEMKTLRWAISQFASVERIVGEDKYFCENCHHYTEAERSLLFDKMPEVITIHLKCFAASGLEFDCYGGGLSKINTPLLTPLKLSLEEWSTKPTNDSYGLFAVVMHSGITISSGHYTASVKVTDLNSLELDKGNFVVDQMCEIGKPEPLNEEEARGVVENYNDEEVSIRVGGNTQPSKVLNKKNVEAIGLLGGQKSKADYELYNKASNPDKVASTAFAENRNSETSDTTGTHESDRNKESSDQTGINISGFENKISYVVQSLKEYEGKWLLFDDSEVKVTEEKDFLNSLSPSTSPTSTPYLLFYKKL
Sequence of 3',5'-cyclic-AMP phosphodiesterase 4B (Homo sapiens) (Q07343 whole entry, looked up): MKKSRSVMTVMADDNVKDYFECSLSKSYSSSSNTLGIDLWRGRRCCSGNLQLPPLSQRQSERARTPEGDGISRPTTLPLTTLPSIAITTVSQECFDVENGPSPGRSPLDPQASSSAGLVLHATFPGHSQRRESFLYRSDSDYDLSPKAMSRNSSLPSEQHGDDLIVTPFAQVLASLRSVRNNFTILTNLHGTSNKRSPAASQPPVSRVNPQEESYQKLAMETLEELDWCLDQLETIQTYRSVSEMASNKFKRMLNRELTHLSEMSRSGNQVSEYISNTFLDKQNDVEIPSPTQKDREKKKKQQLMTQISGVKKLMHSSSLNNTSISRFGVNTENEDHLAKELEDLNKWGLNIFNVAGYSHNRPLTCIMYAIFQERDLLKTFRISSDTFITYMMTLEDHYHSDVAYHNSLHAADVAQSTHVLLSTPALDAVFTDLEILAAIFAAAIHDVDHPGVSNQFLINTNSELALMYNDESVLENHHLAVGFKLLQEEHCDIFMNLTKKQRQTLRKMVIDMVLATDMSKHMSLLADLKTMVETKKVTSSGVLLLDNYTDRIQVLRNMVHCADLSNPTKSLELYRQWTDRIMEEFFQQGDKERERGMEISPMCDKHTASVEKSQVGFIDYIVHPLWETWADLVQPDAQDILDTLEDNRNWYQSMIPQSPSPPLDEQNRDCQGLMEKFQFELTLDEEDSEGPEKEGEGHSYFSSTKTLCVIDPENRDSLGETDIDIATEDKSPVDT
Sequence of Glucocorticoid receptor (Homo sapiens) (P04150 whole entry, looked up, the tested form may be a part): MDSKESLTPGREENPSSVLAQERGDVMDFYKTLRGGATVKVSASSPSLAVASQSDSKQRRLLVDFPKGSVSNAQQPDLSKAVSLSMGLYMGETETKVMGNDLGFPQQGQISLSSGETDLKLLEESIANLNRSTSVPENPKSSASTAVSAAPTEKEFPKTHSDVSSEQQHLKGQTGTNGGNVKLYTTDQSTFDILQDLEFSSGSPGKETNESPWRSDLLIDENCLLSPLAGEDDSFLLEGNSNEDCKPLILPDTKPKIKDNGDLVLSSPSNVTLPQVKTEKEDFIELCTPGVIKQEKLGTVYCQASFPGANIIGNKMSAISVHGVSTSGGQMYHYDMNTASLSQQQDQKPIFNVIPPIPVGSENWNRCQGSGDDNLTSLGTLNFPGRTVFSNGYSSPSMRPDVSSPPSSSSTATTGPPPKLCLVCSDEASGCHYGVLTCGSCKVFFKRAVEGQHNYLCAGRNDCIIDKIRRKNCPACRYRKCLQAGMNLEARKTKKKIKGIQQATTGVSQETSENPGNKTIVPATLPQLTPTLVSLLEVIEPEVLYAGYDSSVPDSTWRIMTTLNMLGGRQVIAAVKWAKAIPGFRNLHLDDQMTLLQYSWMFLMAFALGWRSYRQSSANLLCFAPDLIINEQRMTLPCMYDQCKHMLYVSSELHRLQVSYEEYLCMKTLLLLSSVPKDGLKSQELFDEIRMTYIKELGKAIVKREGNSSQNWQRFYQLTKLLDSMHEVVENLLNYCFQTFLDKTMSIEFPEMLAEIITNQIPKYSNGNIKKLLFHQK
Sequence of ATP-dependent 6-phosphofructokinase (Trypanosoma brucei brucei) (O15648 whole entry, looked up): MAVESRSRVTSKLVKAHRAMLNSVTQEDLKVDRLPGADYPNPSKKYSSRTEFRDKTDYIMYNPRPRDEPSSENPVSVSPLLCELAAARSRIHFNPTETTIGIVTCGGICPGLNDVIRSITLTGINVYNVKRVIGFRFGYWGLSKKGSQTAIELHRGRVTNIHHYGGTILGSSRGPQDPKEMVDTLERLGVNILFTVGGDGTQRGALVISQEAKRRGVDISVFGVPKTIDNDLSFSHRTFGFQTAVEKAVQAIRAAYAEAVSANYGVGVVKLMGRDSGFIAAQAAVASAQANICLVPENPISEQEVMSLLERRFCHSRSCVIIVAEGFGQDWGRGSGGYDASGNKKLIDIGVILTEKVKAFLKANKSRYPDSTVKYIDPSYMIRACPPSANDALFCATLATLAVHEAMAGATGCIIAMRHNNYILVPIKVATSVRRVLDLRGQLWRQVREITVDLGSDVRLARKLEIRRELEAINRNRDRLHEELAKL
Sequence of Luciferin 4-monooxygenase (Photinus pyralis) (P08659 whole entry, looked up): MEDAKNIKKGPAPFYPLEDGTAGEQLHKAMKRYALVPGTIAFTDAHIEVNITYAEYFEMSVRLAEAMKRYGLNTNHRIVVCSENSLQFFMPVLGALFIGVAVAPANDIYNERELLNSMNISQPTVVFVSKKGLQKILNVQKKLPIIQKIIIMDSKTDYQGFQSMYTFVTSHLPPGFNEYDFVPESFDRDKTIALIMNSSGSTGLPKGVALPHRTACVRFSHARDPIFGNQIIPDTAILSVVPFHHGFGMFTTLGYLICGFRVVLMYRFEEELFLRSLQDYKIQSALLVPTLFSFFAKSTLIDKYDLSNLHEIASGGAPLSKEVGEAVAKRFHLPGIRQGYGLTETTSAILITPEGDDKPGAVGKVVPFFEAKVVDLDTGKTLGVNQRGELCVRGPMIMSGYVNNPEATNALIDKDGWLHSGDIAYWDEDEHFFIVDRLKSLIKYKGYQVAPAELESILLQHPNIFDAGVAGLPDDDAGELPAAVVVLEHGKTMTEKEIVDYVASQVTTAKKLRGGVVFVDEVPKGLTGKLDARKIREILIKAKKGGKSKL

CC1=C2[C@@H]3OC(=O)[C@@H](C)[C@@H]3CC[C@]2(C)C=CC1=O
-1.82%: max response [8, 15]
-3.78%: max response [8, 16]
inactive: outcome [1] | activity change, negative = inhibition ([2]; at 17.2 µM (top of the series)) -9.62% | outcome [3] | Potency [4] > 20.6 µM | Potency [5] > 20.6 µM | outcome [6] | Potency [7] | activity change, negative = inhibition [8] 0.607% | Potency [9] | Potency [10] | Potency [11] | activity, negative = inhibition ([12]; parasite line A) -27% | activity, negative = inhibition ([12]; parasite line B) -4.04% | Potency (CP192) | Potency (CP211) | Potency (CP286) | Potency (P94_40)

O=[N+]([O-])O[C@H]1CO[C@H]2[C@H]1OC[C@@H]2O[N+](=O)[O-]
-2.42%: max response [8, 15]
inactive: outcome [1] | activity change, negative = inhibition ([2]; at 17.2 µM (top of the series)) -5.68% | outcome [3] | Potency [4] > 20.6 µM | Potency [5] > 20.6 µM | outcome [6] | Potency [7] | activity change, negative = inhibition [8] -2.81%
-3.6%: max response [8, 16]

CCN1C[C@]2(C)CC[C@H](OC)[C@@]34[C@@H]2[C@H](OC(C)=O)[C@]2(OCO[C@@]25C[C@@H](OC)[C@@H]2C[C@@]3(O)[C@H]5[C@@H]2OC)[C@H]14
0.99%: max response [8, 16]
-0.005%: max response [8, 15]
inactive: outcome [1] | activity change, negative = inhibition ([2]; at 17.2 µM (top of the series)) -4.41% | outcome [3] | Potency [4] > 20.6 µM | Potency [5] > 20.6 µM | outcome [6] | Potency [7] | Potency [13] | activity change, negative = inhibition [8] -1.59% | Potency [10]

NC[C@H](O)c1ccc(O)cc1
3.81%: max response [8, 16]
1.62%: max response [8, 15]
inactive: outcome [1] | activity change, negative = inhibition ([2]; at 17.2 µM (top of the series)) 6.46% | activity change, negative = inhibition ([2]; at 38 µM (top of the series)) 10.8% | outcome [3] | outcome [6] | Potency [7] | activity change, negative = inhibition [8] -0.0033% | Potency [10]

CC[C@H]1C(=O)OC[C@H]1Cc1cncn1C
-8.31%: max response [8, 15]
-6.45%: max response [8, 16]
inactive: outcome [1] | activity change, negative = inhibition ([2]; at 38 µM (top of the series)) 27.4% and 31.8% | outcome [3] | Potency [13] | activity change, negative = inhibition [8] 0.358% | Potency [10]
active: Potency [14] 3.16 µM

CC(C)N(CC[C@@](C(N)=O)(c1ccccc1)c1ccccn1)C(C)C
-13.9%: max response [8, 15]
-14.1%: max response [8, 16]
inactive: outcome [1] | outcome [3] | outcome [6] | Potency [7] | Potency [13] | activity change, negative = inhibition [8] 0.14% | Potency [9] | Potency [11] | activity, negative = inhibition ([12]; parasite line A) 9.42% | activity, negative = inhibition ([12]; parasite line B) 2.7% | Potency (CP192) | Potency (CP211) | Potency (CP286) | Potency (P94_40)
